Measurements taken from PubChem BioAssay AID602393 (Broad Institute, 2012).
About 7,000 (2%) of roughly 350,000 compounds were called active. For the sample, actives were picked, then their nearest neighbours and some compounds at random. Unmarked numbers belong to inactive results. Cut-off read from the data, not from the text of the source: active = activation above about 40%; inconclusive = no clear call, values can overlap the other calls; inactive = below that.

Test: raisers of Bmi1 knock-in reporter signal – mouse ES cells, Bmi1 luciferase knock-in, single point, esBAF inhibitor project, primary screen (AID 602393);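 note: 0% = median of the plate's neutral control wells and 100% = double that signal; a rise in the Bmi1 reporter signal indicates esBAF inhibition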
Details: 24 h, at 12.5 µM, stronger effect = higher value, 100% = twice the neutral-well signal

Compound	reporter increase
C[C@H](CO)N1C[C@H](C)[C@H](CN(C)C(=O)NC2CCCCC2)OCCCC[C@H](C)Oc2ccc(NC(=O)Nc3ccc4c(c3)OCO4)cc2C1=O	55.8% (active)
O=C(CN1CCSCC1)N/N=C/c1ccc(F)cc1	5%
COc1ccc(Nc2ccc3ccccc3c2)cc1	119% (active)
C[C@H](CO)N1C[C@H](C)[C@H](CN(C)CC2CC2)OCCCC[C@H](C)Oc2ccc(NC(=O)c3ccncc3)cc2C1=O	-1.67%
COc1cc(C(O)c2nc(-c3cccc(C(=O)O)c3)cs2)ccc1F (stereo not drawn)	4.68%
Cc1noc(C)c1S(=O)(=O)N(C)C[C@H]1OCCCC[C@@H](C)Oc2ccc(NC(=O)c3ccccc3)cc2C(=O)N([C@@H](C)CO)C[C@H]1C	5.48%
N#C/C=C1\Sc2ccccc2C(=O)N1CC(=O)N1CCN(S(=O)(=O)c2ccccc2)CC1	76.9% (active)
CNC(=O)c1sc(NCc2ccccc2OC)nc1C	10%
O=C(N[C@H]1CC[C@@H](CCNS(=O)(=O)c2cccc(Cl)c2)O[C@@H]1CO)c1ccncc1	0.826%
COc1ccccc1NC(=O)CSc1nc2sc3c(c2c(=O)n1-c1ccccc1)CCN(C)C3	50.8% (active)
CNC[C@H]1Oc2ccc(NC(=O)Nc3ccc4c(c3)OCO4)cc2CC(=O)N([C@H](C)CO)C[C@H]1C	0.772%
C[C@@H]1CN([C@@H](C)CO)C(=O)c2cc(-c3ccc(C#N)cc3)cnc2O[C@H]1CN(C)C(=O)CN(C)C	0.919%
CC(C)C1CCN(C(=O)C2CCC(=O)N(C3CCCCCC3)C2)CC1 (stereo not drawn)	55.6% (active)
CC(C)NC(=O)N(C)C[C@H]1OCCCC[C@@H](C)Oc2ccc(NS(C)(=O)=O)cc2C(=O)N([C@H](C)CO)C[C@H]1C	-1.04%
COc1ccc(NC(=O)Nc2ccc3c(c2)[C@@H]2C[C@H](CC(=O)N[C@@H](C)c4ccccc4)O[C@@H](CO)[C@@H]2O3)cc1	-1.34%
COc1cccc(S(=O)(=O)Nc2ccc3c(c2)[C@@H]2C[C@@H](CC(=O)NC4CCCCC4)O[C@H](CO)[C@@H]2O3)c1	9.31%
O=C(Nc1ccncc1)c1cc2ccccc2o1	75.6% (active)
COc1ccc(C2=NN(C(=O)CSc3nnnn3C)C(c3ccco3)C2)cc1 (stereo not drawn)	18%
CCOC(=O)c1[nH]c2c(c1C)C(=O)CC(c1ccc(N(C)C)cc1)C2 (stereo not drawn)	51.2% (active)
COCC(=O)Nc1ccc2c(c1)C(=O)N(C)[C@@H]1CC[C@@H](CC(=O)NCCCN(C)C)O[C@@H]1CO2	12.8%
O=c1cc(Cn2nnc(-c3ccc(Cl)cc3)n2)nc2sccn12	7.92%
N#C[C@H]1[C@@H](c2ccc(C3=CCCCC3)cc2)[C@@H](CO)N1C(=O)Cc1ccncc1	2.63%

Compound	reporter increase
O=C(C[C@H]1C=C[C@@H](NC(=O)c2cnccn2)[C@H](CO)O1)NCc1ccccc1F	-1.5%
O=C(/C=C/c1ccco1)Nc1ccc(Oc2ccccc2)cc1	78% (active)
O=C(C[C@@H]1C[C@@H]2c3cc(NC(=O)Cc4ccncc4)ccc3O[C@@H]2[C@H](CO)O1)NCc1cccc(F)c1	-1.25%
C[C@H]1CN([C@@H](C)CO)C(=O)Cc2cc(NC(=O)Nc3ccc(F)cc3)ccc2O[C@H]1CN(C)S(=O)(=O)c1ccc(F)cc1	1.01%
COc1ccc(S(=O)(=O)N(C)C[C@@H]2Oc3ncc(C#Cc4ccc(F)cc4)cc3C(=O)N([C@H](C)CO)C[C@@H]2C)cc1	3.53%
CC(=O)c1ccc2c(ccc3ccccc32)c1	43.2% (active)
CCNC(=O)C[C@@H]1CC[C@@H]2[C@@H](COc3ccc(NC(C)=O)cc3C(=O)N2C)O1	-3.06%
O=C(Nc1ccc2c(c1)CCC2)c1ccc(Br)s1	21.7%
C[C@H](CO)N1C[C@H](C)[C@@H](CN(C)S(=O)(=O)c2ccc(F)cc2)OCCCC[C@H](C)Oc2ccc(NC(=O)CCCN(C)C)cc2C1=O	-3.29%
O=C(C[C@H]1CC[C@H](NC(=O)Nc2ccccc2F)[C@@H](CO)O1)NCc1ccccc1	0.158%
CCCN(C)C[C@@H]1Oc2cc(C#Cc3ccc(F)cc3)ccc2S(=O)(=O)N([C@H](C)CO)C[C@H]1C	-2.93%
Cc1noc(C)c1NC(=O)N(C)C[C@@H]1OCCCC[C@H](C)Oc2ccc(NC(=O)CCC(F)(F)F)cc2C(=O)N([C@@H](C)CO)C[C@@H]1C	-15%
CO[C@H]1CN(C)C(=O)c2cc(NC(=O)Nc3ccccc3)ccc2OC[C@@H](C)N(C(=O)Nc2c(C)noc2C)C[C@@H]1C	3.56%
C[C@H]1CN([C@@H](C)CO)C(=O)c2cc(NC(=O)Cn3cnnn3)ccc2O[C@H]1CN(C)C(=O)NC1CCCCC1	-0.29%
CCOC(OCC)c1ccc(/C=C\c2nccc(N)n2)cc1	46.6% (active)
O=C(Nc1ccon1)c1sc2ccccc2c1Cl	48.7% (active)
CN1CCN(C(=O)C[C@@H]2CC[C@@H]3[C@H](COC[C@H](O)CN3CC3CCOCC3)O2)CC1	3.66%
COc1ccc(C(=O)Nc2ccc(C3(C#N)CCCC3)cc2)cc1OC	44% (active)
COc1ccc(CN(C)C[C@H]2OCCCC[C@@H](C)Oc3ccc(NS(C)(=O)=O)cc3C(=O)N([C@@H](C)CO)C[C@H]2C)cc1	-3.35%
C=C(C)CSc1nc(N)c2c3c(sc2n1)CCC3	75.4% (active)
Cc1noc(C)c1NC(=O)Nc1ccc2c(c1)C(=O)N([C@@H](C)CO)C[C@H](C)[C@@H](CN(C)Cc1ccncc1)OCCCC[C@@H](C)O2	-7.33%
COc1ccc(S(=O)(=O)N(C)C[C@@H]2OCCCC[C@H](C)Oc3ccc(NC(=O)Nc4ccccc4)cc3C(=O)N([C@H](C)CO)C[C@H]2C)cc1	6.53%

Compound	reporter increase
COc1ccccc1/C=C/C(=O)NC1CC2CCC1C2 (stereo not drawn)	28.1%
C[C@H](CO)N1C[C@H](C)[C@@H](CN(C)Cc2ccccn2)Oc2ncc(C3=CCCC3)cc2C1=O	-4.21%
C[C@H](O)C#Cc1ccc2c(c1)O[C@H](CN(C)C)[C@@H](C)CN([C@H](C)CO)S2(=O)=O	-3.76%
CCC(=O)NC[C@H]1[C@@H](c2ccc(C3=CCCC3)cc2)[C@@H](CO)N1C(=O)C1CC1	0.745%
CCc1ccc(C(=O)COC(=O)c2ccco2)cc1	13.9%
CCc1c(C)sc(NC(=O)c2ccc(Br)o2)c1C(=O)OC	0.318%
Cc1cc(-n2nc(C)cc2C)n2ncc(-c3ccccc3)c2n1	28.6%
Cc1ccc(-c2nnc(SC(C)C#N)n2N)cc1 (stereo not drawn)	0.696%
CCOc1ccc(/C=C(/C#N)c2nnc(N3CCOCC3)n2-c2ccccc2)cc1OC	2.69%
COc1ccc(NC(=O)Nc2ccc3c(c2)C(=O)N([C@H](C)CO)C[C@H](C)[C@@H](CN(C)Cc2ccccc2)OCCCC[C@H](C)O3)cc1	3.05%
CN1C(=O)c2cc(NC(=O)c3cscn3)ccc2OC[C@H]2O[C@@H](CC(=O)NCC3CC3)CC[C@H]21	1.7%
CCCNC(=O)[C@@H]1[C@@H](CO)[C@@H]2Cn3c(ccc(/C=C/c4ccccc4)c3=O)[C@H]1N2CCC	-5.3%
O=C(C[C@H]1C=C[C@H](NC(=O)C2CCC2)[C@H](CO)O1)NCCCN1CCOCC1	1%
Cc1ccc(S(=O)(=O)NCC[C@@H]2CC[C@@H](NC(=O)CCN3CCCCC3)[C@@H](CO)O2)cc1	-6.37%
CC1CCN(C2=NC(=O)/C(=C/c3ccc(O)cc3)S2)CC1	24.8%
CCC(=O)N1[C@H](C(=O)NCc2ccc(F)cc2)[C@@H](CO)[C@@H]2Cn3c(ccc(C4=CCCCC4)c3=O)[C@@H]21	-5.62%
O=C(Nc1ccc(Cl)cc1)c1csc([C@@H]2O[C@H](CO)[C@H](O)[C@H](O)[C@H]2O)n1	-3.58%
O=C(c1noc2c1CCCC2)N1CCc2ccccc2C1	63.6% (active)
COc1cccc(C(=O)NCCSc2ccc(Br)cc2)c1	-4.36%
O=C(Nc1ccccc1)N1CCN(C2c3ccccc3-c3ccccc32)CC1	4.83%
COc1cccc(C(=O)Nc2cccnc2)c1OC	0.381%
CC(C)C(=O)Nc1c(C(=O)c2ccc(F)cc2)oc2ccccc12	-8.19%

Compound	reporter increase
CN(c1cccc(NC(=O)c2ccc(CN3CCc4ccccc4C3)cc2)c1)S(C)(=O)=O	-0.323%
Cc1noc(C)c1S(=O)(=O)N(C)C[C@@H]1OCCCC[C@H](C)Oc2ccc(NC(=O)Nc3ccc4c(c3)OCO4)cc2C(=O)N([C@H](C)CO)C[C@H]1C	2%
C[C@@H]1CN([C@H](C)CO)C(=O)c2cc(C#CC3(O)CCCC3)cnc2O[C@H]1CN(C)C(=O)C1CCC1	2.77%
CNC(=O)C[C@H]1CC[C@@H]2[C@@H](COc3ccc(NC(=O)c4ccc(F)c(F)c4)cc3C(=O)N2C)O1	0.615%
COc1ccc(C(=O)NC(=S)NC2CCCCC2)cc1	53.2% (active)
Cc1ccc(-c2csc(N(Cc3ccco3)C(=O)c3cccs3)n2)cc1	2.94%
O=C(CCNC(=O)c1ccccc1)Nc1nc2ccccc2s1	59.5% (active)
C[C@@H]1CCCCO[C@H](CN(C)C(=O)NC2CCCCC2)[C@H](C)CN([C@@H](C)CO)C(=O)c2cc(NC(=O)Nc3ccc(F)cc3)ccc2O1	3.4%
CCOC(=O)c1c(-c2ccc(-c3ccccc3)cc2)csc1NC(=O)CCC(=O)O	-6.99%
Cc1cccc(C)c1OCCN1CCOCC1	-3.46%
C[C@@H]1CN([C@@H](C)CO)C(=O)Cc2cc(NC(=O)Nc3cccc4ccccc34)ccc2O[C@H]1CN(C)S(=O)(=O)c1ccc(Cl)cc1	-0.13%
CNC[C@H]1Oc2ncc(-c3ccccc3C)cc2C(=O)N([C@@H](C)CO)C[C@@H]1C	-1.27%
COCc1cn(CC[C@H]2CC[C@H](NC(=O)Cc3cccnc3)[C@H](CO)O2)nn1	1.37%
COC(=O)/C=C/C(=O)NCc1ccco1	8.72%
Cc1noc(C)c1NC(=O)Nc1ccc2c(c1)C(=O)N([C@@H](C)CO)C[C@@H](C)[C@H](CN(C)C(=O)Nc1ccc(C(F)(F)F)cc1)OCCCC[C@@H](C)O2	11%
Cc1cccc2nc(CNc3ccc(F)cc3)cn12	56.3% (active)
CCCc1cn(CC[C@@H]2CC[C@@H](NC(=O)C3CC3)[C@H](CO)O2)nn1	1.12%
O=C(CN1CCN(c2ccc(Cl)cc2)CC1)c1ccccc1	-0.082%
O=S(=O)(N[C@H]1CC[C@@H](CCNS(=O)(=O)c2ccccc2Cl)O[C@@H]1CO)c1ccccc1	2.98%
CCOC(=O)c1c(C)nc(-c2ccccc2)nc1NC(=O)C(C)C	42.3% (active)
Cc1noc(C)c1S(=O)(=O)Nc1ccc2c(c1)CC(=O)N([C@@H](C)CO)C[C@@H](C)[C@H](CN(C)S(=O)(=O)c1cccs1)O2	-4.75%
O=C(NC1CCCC1)[C@H]1[C@H](CO)[C@H]2Cn3c(ccc(-c4ccccc4F)c3=O)[C@@H]1N2C(=O)CC1CC1	-2.95%
